The values below come from PubChem BioAssay (NCI).

Compounds without any hit were thinned out: in the full panel of roughly 83,000, 20% have a hit.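 Note: values are percent growth. 100 is the growth of untreated cells, values between 100 and 0 indicate rising inhibition; between -100 and 0 indicates cell death.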 The source made the active and inactive calls. Rule for the calls: active = growth percent below 10; inactive = the rest.

The test has as its system MOLT-4 leukemia. Put plainly: NCI-60 one-dose screen, 48 h (100 = growth as untreated, 0 = no growth, -100 = all killed). The conditions noted are these: 10 µM unless noted.
Turning to `O=C(Nc1ccc(S(=O)(=O)N2CCCCC2)cc1)C(Cl)Cl`, the growth is 117% (inactive).

For the molecule `O=C(c1ccc(Cl)cc1)C1[C@H](c2ccccc2Cl)[C@@H](c2ccccc2)NC12C(=O)Nc1ccccc12` (stereo partly specified), the growth was -32.1% (active).

For the molecule `O=C(c1ccc(O)cc1)C1[C@H](c2ccc(Cl)cc2)[C@@H](c2ccccc2)NC12C(=O)Nc1ccccc12` (stereo partly specified), the growth was -34.3% (active).

Take `Cc1ccc2nc(SCc3ccccc3F)n(-c3ccccc3)c(=O)c2c1`: the growth was 73.3% (inactive).

Take `CCCCNc1ccc2c3c(cccc13)C(=O)N(NCC(O)COc1ccc3c(C)cc(=O)oc3c1)C2=O` (stereo unspecified): the growth was 77.7% (inactive).

Turning to `c1n[nH]cc1-c1nc2ccc3[nH]ncc3c2c2c1CC1(CC2)COC1`, the growth is 32.8% (inactive).

In the case of `CCN1CCN(Cc2ccc(C(=O)Nc3cccc(Nc4ccc5c(OC)cccc5n4)c3)cc2C(F)(F)F)CC1`, the growth is -45.4% (active).

As to `O=C(NN1C(=O)/C(=C/C=C/c2ccc([N+](=O)[O-])o2)SC1=S)c1ccc([N+](=O)[O-])cc1`, the growth was -3.98% (active).

Turning to `C=CCn1c(O)c(N=Nc2nc(-c3cc4ccccc4oc3=O)cs2)c2ccccc21`, the growth is 98.3% (inactive).

With `CCCCCCCCCCCCCCCCCC(=O)Nc1ccc(OC)cc1`, the growth is 102% (inactive).

For the molecule `Cn1cc(-c2cc(N)n3nc(-c4c[nH]c5ccc(Cl)cc45)cc3n2)c2cc(Br)cnc21`, the growth was -56.2% (active).

With `COC(=O)c1ccc(-c2c(-c3ccccc3)c(F)c3oc(C(=O)OC)c(N)c3c2-c2ccccc2)cc1`, the growth was 66.5% (inactive).

As for `COc1ccc(-c2nc3ccccc3n2CC(=O)N=Nc2c(O)[nH]c3ccc(Br)cc23)cc1`, the growth is 37.2% (inactive).

As for `O=C(N/N=C/c1c[nH]c2ccccc12)Nc1ccccc1Cl`, the growth is 5.56% (active).

As to `COc1ccc(CCC2NCCc3c(Br)c4c(c(OC)c32)OCO4)cc1` (stereo unspecified), the growth is 9.59% (active).

Turning to `CN(C)c1nc(NCCNS(=O)(=O)c2ccc(C(=O)/C=C/c3ccc(Cl)cc3)cc2)nc(N2CCOCC2)n1`, the growth was 3.71% (active).

On to `COc1ccccc1NC(=O)N/N=C/c1c[nH]c2ccccc12`, for which the growth was 7.13% (active).

As to `O=C1/C(=C/c2cnc(-c3ccccc3)s2)SC(=S)N1Cc1ccc2c(c1)OCO2`, the growth is 99.2% (inactive).

`N#CC1=C(c2cccs2)Nc2c(c(-c3ccccc3)nn2-c2ccccc2)C12C(=O)Nc1ccccc12` (stereo unspecified): the growth is 15% (inactive).

On to `COc1ccc2[nH]c(=O)cc(-n3ncc(C(=O)/C=C/c4cc(OC)c(OC)c(OC)c4)c3C)c2c1`, for which the growth is -7.45% (active).

As to `C[C@H](NC(=O)c1ccc2c(-c3ccc(C(F)(F)F)cc3)cccc2c1)c1ccccn1`, the growth was 19.4% (inactive).

With `Cn1cc(Nc2ncnc(-c3ccc(N4CCCC4)c(C#N)c3)n2)cn1`, the growth was 65.5% (inactive).

Consider `CCCCCCCCc1cccc(CC(=O)Nc2ccc(C)cc2C(=O)O)c1`, for which the growth is 17.9% [25 µM] (inactive).

On to `O=C1CCC(N2C(=O)c3cccc(NCCCCCC(=O)N4CCN(c5ccc6nc7c(nc6c5C(F)(F)F)C(=O)c5ncccc5C7=O)CC4)c3C2=O)C(=O)N1` (stereo unspecified), for which the growth was -25.6% (active).

Regarding `CN1C(=O)/C(=C\C(=O)c2cc3ccccc3oc2=O)c2ccccc21`, the growth is 50.4% (inactive).

Consider `Cc1ccc2nc(NC(=O)Nc3cccc(Cl)c3)sc2c1`, for which the growth was 82.9% (inactive).

Consider `O=C1Nc2ccccc2/C1=C\c1ccc(OCC(=O)c2ccc(Br)cc2)cc1`, for which the growth was 8.54% (active).

Regarding `COc1ccc2[nH]cc(-c3cc(N)n4nc(-c5c[nH]c6ccccc56)cc4n3)c2c1`, the growth was -7.46% (active).

In the case of `Cn1cc(-c2cc(N)n3nc(-c4c[nH]c5ccc(Cl)cc45)cc3n2)c2cccnc21`, the growth was -37.8% (active).

As to `Cc1ccc(-c2cc(C(=O)N=Nc3c(O)[nH]c4ccc(F)cc34)c3ccccc3n2)cc1`, the growth was 65.3% (inactive).

`O=C(NN1C(=O)/C(=C/C=C/c2ccc([N+](=O)[O-])o2)SC1=S)c1ccncc1`: the growth is -38.8% (active).
